Holding throughout (assay): DAPPL (digital affinity profiling via proximity ligation, sequencing); 10 mM Tris-HCl pH 7.5, 50 mM NaCl, 1 mM DTT, 4% glycerol, room temperature, 30 min; GST-TFs on glutathione beads, 16-mer random dsDNA library, 0.1% formaldehyde crosslink after washing; high values mean tight binding
In one test the target is T1, FEV (Homo sapiens, UniProt Q99581 1-238).
T1 sequence: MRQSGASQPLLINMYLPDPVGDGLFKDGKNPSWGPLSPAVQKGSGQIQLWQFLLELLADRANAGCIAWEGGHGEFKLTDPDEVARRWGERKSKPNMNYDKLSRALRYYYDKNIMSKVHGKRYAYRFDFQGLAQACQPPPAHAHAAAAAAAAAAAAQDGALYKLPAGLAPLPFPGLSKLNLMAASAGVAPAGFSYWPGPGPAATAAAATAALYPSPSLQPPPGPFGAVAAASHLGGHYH
Particulars: protein: recombinant; tags: N-terminal GST; dsDNA, one strand shown. A digest of the protocol:
(§1)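 Human transcription factors carrying a GST fusion were produced in yeast, bound to glutathione beads, tagged with DNA barcodes and pooled together with a tag-only sample. Each pool was held with 200 nmole of a random double-stranded 16-mer DNA library in Tris/NaCl/DTT/glycerol buffer for 30 min at room temperature, then washed, crosslinked in 0.1% formaldehyde, proximity-ligated with BsaI/T4 ligase (1 h, 37 °C), PCR-amplified and sequenced on an Illumina NextSeq500. Binding signal is the read frequency of each hexamer for a given factor divided by its frequency in the tag-only sample.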

For the next test, the target named is ETV5 (Homo sapiens, UniProt P41161 1-510). The conditions noted are these: protein: recombinant; tags: N-terminal GST; dsDNA, one strand shown. In short, it runs like this: as §1
A further test addresses HSF1 (Homo sapiens, UniProt Q00613 1-529). The conditions noted are these: protein: recombinant; tags: N-terminal GST; chain copies: 3; dsDNA, one strand shown. A digest of the protocol: as §1
For a further test, the target named is T2, SPIC (Homo sapiens, UniProt Q8N5J4 1-248).
T2 sequence: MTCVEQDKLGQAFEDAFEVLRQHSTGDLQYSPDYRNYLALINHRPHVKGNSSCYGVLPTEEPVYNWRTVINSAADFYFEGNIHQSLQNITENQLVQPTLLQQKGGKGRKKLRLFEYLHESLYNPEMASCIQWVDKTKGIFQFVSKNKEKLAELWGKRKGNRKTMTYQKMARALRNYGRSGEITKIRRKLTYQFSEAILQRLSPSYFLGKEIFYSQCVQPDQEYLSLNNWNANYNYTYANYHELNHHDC
The conditions noted are these: protein: recombinant; tags: N-terminal GST; dsDNA, one strand shown. In short, it runs like this:
as §1

Another test concerns the target ELF4 (Homo sapiens, UniProt Q99607 1-663). The conditions noted are these: protein: recombinant; tags: N-terminal GST; dsDNA, one strand shown. In short, it runs like this: as §1
The next test deals with T3, ELK4 (Homo sapiens, UniProt P28324-2 1-405).
T3 sequence: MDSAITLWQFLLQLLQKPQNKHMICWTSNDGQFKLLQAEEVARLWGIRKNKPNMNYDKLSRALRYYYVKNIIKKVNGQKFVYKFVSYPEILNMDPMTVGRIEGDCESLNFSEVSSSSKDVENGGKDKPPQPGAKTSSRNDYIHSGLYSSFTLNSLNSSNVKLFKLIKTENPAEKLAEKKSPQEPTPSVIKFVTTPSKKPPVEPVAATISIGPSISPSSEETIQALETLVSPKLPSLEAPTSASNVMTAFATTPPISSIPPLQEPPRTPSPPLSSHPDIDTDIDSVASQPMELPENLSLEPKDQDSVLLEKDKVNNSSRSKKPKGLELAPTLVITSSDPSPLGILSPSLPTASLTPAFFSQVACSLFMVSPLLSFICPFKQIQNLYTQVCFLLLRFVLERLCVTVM
Particulars: protein: recombinant; tags: N-terminal GST; dsDNA, one strand shown. A digest of the protocol: as §1

Another test deals with T4, ETV2 (Homo sapiens, UniProt O00321 1-342).
T4 sequence: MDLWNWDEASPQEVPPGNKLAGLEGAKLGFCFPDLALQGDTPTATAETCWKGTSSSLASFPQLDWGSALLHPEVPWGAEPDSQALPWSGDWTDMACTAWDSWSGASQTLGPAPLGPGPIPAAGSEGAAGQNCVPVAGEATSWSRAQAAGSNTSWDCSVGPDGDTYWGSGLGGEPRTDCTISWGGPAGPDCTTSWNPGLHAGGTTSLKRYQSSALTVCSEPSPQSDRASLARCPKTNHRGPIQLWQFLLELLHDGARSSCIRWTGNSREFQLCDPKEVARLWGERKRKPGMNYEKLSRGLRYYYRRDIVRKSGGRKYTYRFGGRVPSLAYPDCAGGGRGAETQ
The conditions noted are these: protein: recombinant; tags: N-terminal GST; dsDNA, one strand shown. In short, it runs like this:
as §1

The next test addresses T5, ELF3 (Homo sapiens, UniProt P78545 1-371).
T5 sequence: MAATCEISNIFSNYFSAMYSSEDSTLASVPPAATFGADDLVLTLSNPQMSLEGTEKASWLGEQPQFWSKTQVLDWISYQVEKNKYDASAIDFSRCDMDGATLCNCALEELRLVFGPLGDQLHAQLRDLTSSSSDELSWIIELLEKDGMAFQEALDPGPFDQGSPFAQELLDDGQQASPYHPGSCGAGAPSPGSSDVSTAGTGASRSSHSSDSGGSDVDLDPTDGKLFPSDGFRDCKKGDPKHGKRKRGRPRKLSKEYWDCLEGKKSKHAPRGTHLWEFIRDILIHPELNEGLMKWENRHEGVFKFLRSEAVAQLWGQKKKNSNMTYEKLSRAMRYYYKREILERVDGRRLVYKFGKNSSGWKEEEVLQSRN
The conditions noted are these: protein: recombinant; tags: N-terminal GST; dsDNA, one strand shown. A digest of the protocol:
as §1

Another test addresses CRX (Homo sapiens, UniProt O43186 1-299). Particulars: protein: recombinant; tags: N-terminal GST; dsDNA, one strand shown. A digest of the protocol: as §1
The target in another test is ETV1 (Homo sapiens, UniProt P50549 1-477). The conditions noted are these: protein: recombinant; tags: N-terminal GST; dsDNA, one strand shown. In short, it runs like this:
as §1

Another test concerns the target T6, ERF (Homo sapiens, UniProt P50548 1-548).
T6 sequence: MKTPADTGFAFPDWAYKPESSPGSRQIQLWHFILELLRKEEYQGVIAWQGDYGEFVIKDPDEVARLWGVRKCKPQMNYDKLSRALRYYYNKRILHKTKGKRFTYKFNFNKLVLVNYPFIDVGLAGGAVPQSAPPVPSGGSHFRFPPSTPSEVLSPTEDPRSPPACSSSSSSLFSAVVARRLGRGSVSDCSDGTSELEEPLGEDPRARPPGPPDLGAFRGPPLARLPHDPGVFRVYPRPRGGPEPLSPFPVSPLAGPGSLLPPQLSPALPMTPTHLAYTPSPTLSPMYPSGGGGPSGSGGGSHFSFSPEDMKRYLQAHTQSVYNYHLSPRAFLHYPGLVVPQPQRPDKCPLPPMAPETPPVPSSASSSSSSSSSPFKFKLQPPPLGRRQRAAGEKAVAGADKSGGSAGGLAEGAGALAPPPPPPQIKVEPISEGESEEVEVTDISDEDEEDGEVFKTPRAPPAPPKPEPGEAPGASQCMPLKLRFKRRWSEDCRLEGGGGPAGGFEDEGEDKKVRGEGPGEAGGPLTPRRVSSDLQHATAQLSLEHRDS
Particulars: protein: recombinant; tags: N-terminal GST; dsDNA, one strand shown. In short, it runs like this:
as §1

In a further test the target is T7, ETV3L (Homo sapiens, UniProt Q6ZN32 1-361).
T7 sequence: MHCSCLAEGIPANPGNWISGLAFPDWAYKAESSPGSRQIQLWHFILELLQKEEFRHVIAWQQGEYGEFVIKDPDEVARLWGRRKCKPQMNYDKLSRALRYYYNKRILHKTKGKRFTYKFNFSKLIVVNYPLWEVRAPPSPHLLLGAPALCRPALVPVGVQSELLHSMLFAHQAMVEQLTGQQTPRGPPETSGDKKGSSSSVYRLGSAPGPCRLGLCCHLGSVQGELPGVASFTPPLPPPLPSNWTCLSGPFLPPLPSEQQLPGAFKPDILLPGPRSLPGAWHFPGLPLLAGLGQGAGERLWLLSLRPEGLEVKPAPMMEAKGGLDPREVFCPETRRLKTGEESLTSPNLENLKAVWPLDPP
The conditions noted are these: protein: recombinant; tags: N-terminal GST; dsDNA, one strand shown. In short, it runs like this: as §1

A further test concerns the target T8, ETS2 (Homo sapiens, UniProt P15036 1-469).
T8 sequence: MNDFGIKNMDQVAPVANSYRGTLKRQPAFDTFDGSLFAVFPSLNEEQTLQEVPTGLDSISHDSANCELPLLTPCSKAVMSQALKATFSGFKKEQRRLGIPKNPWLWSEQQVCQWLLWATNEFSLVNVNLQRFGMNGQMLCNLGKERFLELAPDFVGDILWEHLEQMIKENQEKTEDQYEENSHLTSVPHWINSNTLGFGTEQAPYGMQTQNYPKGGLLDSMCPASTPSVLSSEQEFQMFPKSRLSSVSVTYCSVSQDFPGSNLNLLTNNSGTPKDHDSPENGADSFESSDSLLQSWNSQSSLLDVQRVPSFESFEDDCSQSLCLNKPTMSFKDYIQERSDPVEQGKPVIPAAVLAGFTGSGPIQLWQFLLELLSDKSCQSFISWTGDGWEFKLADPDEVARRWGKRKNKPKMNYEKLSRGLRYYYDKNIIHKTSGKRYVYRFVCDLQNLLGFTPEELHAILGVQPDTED
The conditions noted are these: protein: recombinant; tags: N-terminal GST; dsDNA, one strand shown. A digest of the protocol: as §1

Another test concerns the target T9, SPDEF (Homo sapiens, UniProt O95238 1-335).
T9 sequence: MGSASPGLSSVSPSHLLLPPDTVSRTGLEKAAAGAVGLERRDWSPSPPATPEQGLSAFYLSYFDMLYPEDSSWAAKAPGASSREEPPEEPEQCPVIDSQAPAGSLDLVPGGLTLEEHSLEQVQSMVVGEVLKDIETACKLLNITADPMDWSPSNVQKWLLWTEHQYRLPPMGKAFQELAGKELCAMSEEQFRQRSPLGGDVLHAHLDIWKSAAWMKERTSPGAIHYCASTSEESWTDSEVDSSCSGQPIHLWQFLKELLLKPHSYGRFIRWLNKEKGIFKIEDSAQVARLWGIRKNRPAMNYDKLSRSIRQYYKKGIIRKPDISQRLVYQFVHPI
The conditions noted are these: protein: recombinant; tags: N-terminal GST; dsDNA, one strand shown. In short, it runs like this: as §1

The next test addresses T10, ETV7 (Homo sapiens, UniProt Q9Y603 1-341).
T10 sequence: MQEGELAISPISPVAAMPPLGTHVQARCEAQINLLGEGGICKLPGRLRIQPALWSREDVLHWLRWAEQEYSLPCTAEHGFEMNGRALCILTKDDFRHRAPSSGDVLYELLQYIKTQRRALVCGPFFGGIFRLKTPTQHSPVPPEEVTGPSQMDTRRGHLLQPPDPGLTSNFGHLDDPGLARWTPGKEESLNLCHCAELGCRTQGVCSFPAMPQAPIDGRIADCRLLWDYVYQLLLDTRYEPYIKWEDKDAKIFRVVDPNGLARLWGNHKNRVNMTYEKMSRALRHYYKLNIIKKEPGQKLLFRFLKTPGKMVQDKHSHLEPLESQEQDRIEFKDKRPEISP
Particulars: protein: recombinant; tags: N-terminal GST; dsDNA, one strand shown. In short, it runs like this: as §1

A further test deals with T11, ELF5 (Homo sapiens, UniProt Q9UKW6-2 1-255).
T11 sequence: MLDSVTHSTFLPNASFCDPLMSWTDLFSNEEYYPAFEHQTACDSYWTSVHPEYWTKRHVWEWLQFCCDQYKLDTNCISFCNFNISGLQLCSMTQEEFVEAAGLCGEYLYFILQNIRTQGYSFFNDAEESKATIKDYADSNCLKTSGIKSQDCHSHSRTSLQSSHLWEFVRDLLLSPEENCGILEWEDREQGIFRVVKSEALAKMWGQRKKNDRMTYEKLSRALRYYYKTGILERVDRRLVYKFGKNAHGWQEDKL
Particulars: protein: recombinant; tags: N-terminal GST; dsDNA, one strand shown. In short, it runs like this: as §1

A further test addresses T12, ETV3 (Homo sapiens, UniProt P41162-2 1-143).
T12 sequence: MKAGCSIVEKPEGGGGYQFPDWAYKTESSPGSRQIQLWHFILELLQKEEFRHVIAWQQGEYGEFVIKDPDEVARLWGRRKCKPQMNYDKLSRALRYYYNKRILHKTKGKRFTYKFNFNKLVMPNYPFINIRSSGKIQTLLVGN
Particulars: protein: recombinant; tags: N-terminal GST; dsDNA, one strand shown. In short, it runs like this:
as §1

Another test deals with ETV6 (Homo sapiens, UniProt P41212 1-452). Particulars: protein: recombinant; tags: N-terminal GST; dsDNA, one strand shown. In short, it runs like this:
as §1

Chain of ETV5 (P41161 whole entry): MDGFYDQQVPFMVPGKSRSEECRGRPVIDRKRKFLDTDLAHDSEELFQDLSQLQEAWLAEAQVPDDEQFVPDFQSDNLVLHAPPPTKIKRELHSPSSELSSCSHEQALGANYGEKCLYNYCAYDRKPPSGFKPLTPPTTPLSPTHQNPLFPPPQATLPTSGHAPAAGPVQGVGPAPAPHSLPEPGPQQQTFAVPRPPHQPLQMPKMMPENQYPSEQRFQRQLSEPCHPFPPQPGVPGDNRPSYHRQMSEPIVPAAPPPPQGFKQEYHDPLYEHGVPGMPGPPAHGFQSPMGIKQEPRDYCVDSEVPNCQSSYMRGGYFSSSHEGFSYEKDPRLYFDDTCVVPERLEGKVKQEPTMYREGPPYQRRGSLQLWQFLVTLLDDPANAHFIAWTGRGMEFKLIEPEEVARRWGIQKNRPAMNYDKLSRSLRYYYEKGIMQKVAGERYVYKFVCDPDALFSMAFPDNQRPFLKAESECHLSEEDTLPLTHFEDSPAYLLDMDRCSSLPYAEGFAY
Chain of HSF1 (Q00613 whole entry): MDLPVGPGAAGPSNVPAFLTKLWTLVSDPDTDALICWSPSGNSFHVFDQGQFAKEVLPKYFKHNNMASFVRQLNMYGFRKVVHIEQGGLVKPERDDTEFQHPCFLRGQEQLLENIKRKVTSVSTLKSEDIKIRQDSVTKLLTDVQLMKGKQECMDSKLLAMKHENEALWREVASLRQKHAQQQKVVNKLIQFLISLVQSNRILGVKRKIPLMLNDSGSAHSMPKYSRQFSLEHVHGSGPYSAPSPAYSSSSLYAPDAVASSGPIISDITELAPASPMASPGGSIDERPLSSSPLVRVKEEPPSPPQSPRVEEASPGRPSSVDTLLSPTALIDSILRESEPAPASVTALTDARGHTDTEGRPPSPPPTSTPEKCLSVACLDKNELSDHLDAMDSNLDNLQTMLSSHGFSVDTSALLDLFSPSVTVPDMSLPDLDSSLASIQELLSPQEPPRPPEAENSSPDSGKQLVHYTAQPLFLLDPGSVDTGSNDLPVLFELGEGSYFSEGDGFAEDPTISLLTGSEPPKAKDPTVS
Chain of ETV6 (P41212 whole entry): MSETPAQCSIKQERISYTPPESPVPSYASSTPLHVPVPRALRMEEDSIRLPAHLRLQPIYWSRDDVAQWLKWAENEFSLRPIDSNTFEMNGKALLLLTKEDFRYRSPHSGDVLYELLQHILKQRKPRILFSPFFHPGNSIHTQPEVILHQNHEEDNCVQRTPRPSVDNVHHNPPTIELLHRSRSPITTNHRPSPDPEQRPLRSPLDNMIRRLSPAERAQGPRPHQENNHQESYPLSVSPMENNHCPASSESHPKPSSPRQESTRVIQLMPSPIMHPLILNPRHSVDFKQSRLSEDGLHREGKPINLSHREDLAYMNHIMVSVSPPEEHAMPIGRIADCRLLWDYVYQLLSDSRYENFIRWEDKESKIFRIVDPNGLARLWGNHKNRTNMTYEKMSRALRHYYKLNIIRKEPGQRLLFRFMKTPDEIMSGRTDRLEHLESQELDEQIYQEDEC
Chain of ETV1 (P50549 whole entry): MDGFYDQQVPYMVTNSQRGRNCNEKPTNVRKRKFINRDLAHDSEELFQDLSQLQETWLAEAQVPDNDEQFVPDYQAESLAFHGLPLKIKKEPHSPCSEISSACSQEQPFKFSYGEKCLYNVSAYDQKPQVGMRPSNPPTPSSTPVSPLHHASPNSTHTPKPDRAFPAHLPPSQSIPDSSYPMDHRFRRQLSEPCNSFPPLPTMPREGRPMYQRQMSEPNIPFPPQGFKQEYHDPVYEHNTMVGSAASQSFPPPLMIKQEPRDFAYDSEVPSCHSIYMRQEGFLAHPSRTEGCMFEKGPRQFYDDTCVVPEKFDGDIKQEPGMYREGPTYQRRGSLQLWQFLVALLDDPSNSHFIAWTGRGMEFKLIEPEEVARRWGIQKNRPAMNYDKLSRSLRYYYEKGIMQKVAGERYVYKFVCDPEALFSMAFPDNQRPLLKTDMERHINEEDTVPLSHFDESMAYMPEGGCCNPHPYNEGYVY
Chain of ELF4 (Q99607 whole entry): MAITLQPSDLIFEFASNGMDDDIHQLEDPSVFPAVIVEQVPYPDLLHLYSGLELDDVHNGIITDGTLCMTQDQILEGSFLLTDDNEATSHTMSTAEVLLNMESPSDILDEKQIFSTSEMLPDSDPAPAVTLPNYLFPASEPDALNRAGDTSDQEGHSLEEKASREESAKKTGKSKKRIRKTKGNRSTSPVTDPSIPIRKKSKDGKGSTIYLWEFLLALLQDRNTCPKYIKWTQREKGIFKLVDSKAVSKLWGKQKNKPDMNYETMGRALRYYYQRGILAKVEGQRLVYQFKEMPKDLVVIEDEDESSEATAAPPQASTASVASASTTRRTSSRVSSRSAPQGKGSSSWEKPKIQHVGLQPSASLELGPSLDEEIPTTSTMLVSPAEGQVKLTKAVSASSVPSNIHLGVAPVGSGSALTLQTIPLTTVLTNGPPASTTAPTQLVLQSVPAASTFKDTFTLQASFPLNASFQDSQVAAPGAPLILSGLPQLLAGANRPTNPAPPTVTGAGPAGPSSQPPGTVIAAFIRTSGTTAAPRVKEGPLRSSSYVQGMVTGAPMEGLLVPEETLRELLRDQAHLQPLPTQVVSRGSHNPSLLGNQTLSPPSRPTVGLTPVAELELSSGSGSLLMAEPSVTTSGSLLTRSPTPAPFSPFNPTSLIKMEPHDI
Chain of CRX (O43186 whole entry): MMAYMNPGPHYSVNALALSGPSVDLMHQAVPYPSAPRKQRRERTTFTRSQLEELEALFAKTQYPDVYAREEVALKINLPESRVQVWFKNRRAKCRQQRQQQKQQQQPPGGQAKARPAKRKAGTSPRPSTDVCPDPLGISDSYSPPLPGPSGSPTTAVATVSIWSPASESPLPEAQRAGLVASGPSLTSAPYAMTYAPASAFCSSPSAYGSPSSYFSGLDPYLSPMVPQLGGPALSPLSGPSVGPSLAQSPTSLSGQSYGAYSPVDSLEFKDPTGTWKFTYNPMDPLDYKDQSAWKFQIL

Consider TTATCC, for which the binding signal is 1.44 fold enrichment (6-mer frequency, TF over GST control) with FEV; 1.45 fold enrichment (6-mer frequency, TF over GST control) with ETV5; 2.49 fold enrichment (6-mer frequency, TF over GST control) with HSF1; 1.51 fold enrichment (6-mer frequency, TF over GST control) with SPIC; 1.33 fold enrichment (6-mer frequency, TF over GST control) with ELF4; 1.45 fold enrichment (6-mer frequency, TF over GST control) with ELK4. For the same sequence, the binding signal was 1.61 fold enrichment (6-mer frequency, TF over GST control) in the test with ETV2; 1.41 fold enrichment (6-mer frequency, TF over GST control) in the test with ELF3; 3.97 fold enrichment (6-mer frequency, TF over GST control) with CRX; 1.27 fold enrichment (6-mer frequency, TF over GST control) in the test with ETV1; 1.44 fold enrichment (6-mer frequency, TF over GST control) with ERF; 1.38 fold enrichment (6-mer frequency, TF over GST control) in the test with ETV3L. For the same sequence, the binding signal in the test with ETS2 is 1.51 fold enrichment (6-mer frequency, TF over GST control); in the test with SPDEF, 1.76 fold enrichment (6-mer frequency, TF over GST control); with ETV7, 1.44 fold enrichment (6-mer frequency, TF over GST control); with ELF5 it was 1.56 fold enrichment (6-mer frequency, TF over GST control); with ETV3 it was 1.51 fold enrichment (6-mer frequency, TF over GST control); in the test with ETV6 it was 1.47 fold enrichment (6-mer frequency, TF over GST control).

For the origin of these results see publication PMC7862700, “An all-to-all approach to the identification of sequence-specific readers for epigenetic DNA modifications on cytosine”.
